Screening results (PubChem)
This is a sample that favours compounds with a hit; in the whole collection about 1.9% have one here.
FUS yeast rescue = FUS proteinopathy suppression in yeast; S. cerevisiae FUS-expressing, growth rescue, OD600, 24 h; Potency, µM (top dose mostly 76.6 µM), most hits filed as activators; 390,000 compounds, 0.24% hits;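 also: potency is read from the fitted curve at half-maximal effect; plate controls were DMSO vehicle for no effect and reference control for full effect; nearly all actives have a fitted effect of over 55% in size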
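Restored growth of FUS-toxic S. cerevisiae, read as 600 nm absorbance after 24 h at 30C in galactose medium (starting OD 0.005). Controls CP55940 and DMSO.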
Abeta yeast res = restores growth of yeast expressing A-beta42 peptide; yeast expressing A-beta42, growth rescue, OD600, 48 h; response scale: 0% DMSO, 100% iron-clioquinol control; Potency, µM (titrated, usually from 46.1 µM), hits mostly activators; 410,000 compounds, 0.063% hits; also: potency is read from the fitted curve at half-maximal effect; nearly all actives have a fitted effect of over 55% in size
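Yeast A-beta toxicity model in growth medium with pinned compounds, 48 h at 30 C; growth read as absorbance at 600 nm. Normalized to FeCl3/clioquinol equimolar mix (positive) and DMSO (negative).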
LDHA block = blocks human lactate dehydrogenase A. P00338. purified LDHA, NADH/diaphorase-resazurin fluorescence; hits give low values. activity change, % (values are at about 110 or 230 µM). 480,000 compounds, 0.15% hits; in the data active = activity change below about -30%; inconclusive = mostly about -25% to -30%;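 also: plate controls were DMSO wells for no effect and wells without enzyme for full effect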
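Enzyme activity of human lactate dehydrogenase 5 (2 nM; 0.06 mM NADH, 0.2 mM pyruvate, 5 min, RT) is measured via a resazurin/diaphorase fluorescence readout of residual NADH.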
TDP43 rescue = inhibitors of TDP-43 toxicity in yeast | TDP-43 expressing yeast growth rescue, BacTiter-Glo, 24 h | 410,000 compounds, 1.8% hits | AID 652104 | Potency, µM (highest dose often 46.1 µM), for inactives: at the top dose growth rescue (activation), most hits filed as activators; also: potency is read from the fitted curve at half-maximal effect; % of control where 0% means no effect; nearly all actives have a fitted effect of over 50% in size
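In this qHTS, compounds that restore growth of yeast expressing TDP-43 appear as activators. Cells (OD600=0.02, galactose medium, raffinose-pregrown) are incubated with compound 24 hr at 30 deg C and growth is quantified by BacTiter-Glo.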
aSyn rescue = rescues yeast growth from alpha-synuclein toxicity; Potency, µM (highest dose often 46.1 µM), for the others: at the highest dose growth rescue (activation), usual class: activators; Yeast expressing alpha-synuclein, growth rescue, BacTiter-Glo, 24 h; AID 652106; 370,000 compounds, 0.14% hits; also: potency is read from the fitted curve at half-maximal effect; % of control where 0% means no effect; nearly all actives have a fitted effect of over 65% in size
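Galactose-induced alpha-syn yeast (OD600=0.02, raffinose-pregrown) + pinned cpd, 24 hr, 30 deg C; growth by BacTiter-Glo luminescence. Growth restoration scores as activation.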
PTHR1 ag = activates the human parathyroid hormone receptor PTHR1; Potency, µM (top dose mostly 115 µM), for the others: at the top dose activation, most hits filed as activators; 410,000 compounds, 0.075% hits; Q03431; AID 743266; HEK293 GP2 PTHR1 cells, GloSensor cAMP luminescence, 1 h; also: potency is read from the fitted curve at half-maximal effect; nearly all actives have a fitted effect of over 55% in size
Target sequence (Q03431 whole entry, looked up): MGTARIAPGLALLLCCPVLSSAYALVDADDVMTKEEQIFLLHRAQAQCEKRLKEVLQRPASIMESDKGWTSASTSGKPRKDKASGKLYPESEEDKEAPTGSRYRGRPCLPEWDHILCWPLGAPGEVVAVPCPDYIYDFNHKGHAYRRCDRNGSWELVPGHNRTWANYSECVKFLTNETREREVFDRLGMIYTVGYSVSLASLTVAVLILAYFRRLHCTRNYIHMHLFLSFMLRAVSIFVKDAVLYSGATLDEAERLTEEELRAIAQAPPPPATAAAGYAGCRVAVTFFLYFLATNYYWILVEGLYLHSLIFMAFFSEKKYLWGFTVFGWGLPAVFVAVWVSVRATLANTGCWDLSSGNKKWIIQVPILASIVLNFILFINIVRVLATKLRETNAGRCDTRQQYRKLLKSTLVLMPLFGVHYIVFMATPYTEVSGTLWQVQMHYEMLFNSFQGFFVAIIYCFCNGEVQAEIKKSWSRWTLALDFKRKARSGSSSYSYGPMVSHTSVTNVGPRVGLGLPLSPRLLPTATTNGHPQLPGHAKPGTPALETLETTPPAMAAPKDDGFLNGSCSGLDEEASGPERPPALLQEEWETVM
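HEK-293-derived GP2 cells expressing PTHR1 and a GloSensor cAMP reporter, 3,000/well, plated overnight, given luciferin plus IBMX (each 0.5 mM as added) for 1 h at 37 °C, then compound for 1 h at 37 °C. Luminescence was read after 15 min at room temperature.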
The depositor's hits bear a star; i = inactive; ? = inconclusive; nt = no result given; ! = not confirmed by another sample; [ ] = dose if it differs, or a comment. Unless noted, calls follow the shape of the dose curve; as a rule, active = well fitted curve in the direction sought with a large enough effect; inconclusive = small, poorly fitted or top-dose-only effect, or another doubt; inactive = no such curve, though single readings can be large; an effect the other way counts as inactive or inconclusive.

SMILES	FUS yeast rescue	Abeta yeast res	LDHA block	TDP43 rescue	aSyn rescue	PTHR1 ag
COc1ccc(Sc2nc(-c3ccccn3)ncc2OC)cc1	i	?	-2	2%	13%	-1%
COC(=O)Nc1ccc(CNC(=O)c2ccc(C)cc2)cc1	nt	nt	4	nt	nt	nt
CCCCOc1ccc(C(=O)NCc2nnnn2-c2ccc(C)c(C)c2)cc1	i	i	1	20µM*	nt	i
COc1ccccc1C/C(N)=N/OC(=O)c1cccc([N+](=O)[O-])c1C	i	i	0	20µM*	-56%	-42%
Cc1cc(OCc2cc(C(=O)N(C)Cc3ccccn3)no2)cc(C)c1Cl	?	?	-5	?	5%	-34%
CN(N=Cc1ccccc1O)c1ccc2ccccc2n1	i	i	3	-2%	-16%	i
O=C(Nc1ccc(N2CCCCCC2)cc1)c1ccccc1SC1CCS(=O)(=O)C1 (stereo not given)	nt	nt	12	nt	nt	nt
COc1ccc(-n2cnc3scc(-c4ccc(OC)c(OC)c4)c3c2=O)cc1	i	i	-3	0%	1%	-66%
O=C(Cc1ccc(Cl)cc1)NCC(c1cccs1)S(=O)(=O)c1ccc(F)cc1 (stereo not given)	?	i	-2	35µM*	nt	i
C#Cc1cccc(NC(=O)CCC(=O)c2ccc3c(c2)CCC3)c1	nt	nt	10	nt	nt	nt
CC1(Cc2cccc(C#N)c2)C(=O)Nc2c(Cl)cccc21 (stereo not given)	i	i	-7	?	18µM*	i
CC(C)CC(=O)NC(=S)Nc1ccccc1N1CCCC1	i	7.1µM*	-1	23%	10%	i
CN(C)CCSc1nnc2sc3ccccc3n12	i	i	-5	9%	1%	-12%[57.5 µM]
O=C(NCc1ccc(C(F)(F)F)cc1)c1ccc(-c2ccc(F)c(F)c2)c2ccoc12	i	i	-1	-3%	9%	-24%
Cc1ccc(/C=C/C(=O)c2c(C)nc3ccc(Cl)cc3c2-c2ccccc2)o1	nt	nt	11	nt	nt	nt
CCOc1ccc2nc(SCC(=O)NCc3ccco3)sc2c1	i	i	-1	14µM*	0%	-33%[57.5 µM]
Cc1ccc(N2CCN(C(=O)NCc3noc4ccc(C)cc34)CC2)c(C)c1	?	i	6	20µM*	nt	-63%
O=C(c1cc(-c2ccco2)on1)N1CCCc2ccccc21	35µM*	i	6	6%	-2%	-2%[57.5 µM]
C/C(N)=C(/C#N)C(=O)CSc1nc2ccccc2c(=O)n1Cc1ccc(F)cc1	i	13µM*	0	10µM*	13%	-89%
COc1ccc([C@H]2/C=C\CN(C(=O)CC(C)(C)C)[C@@H](C)C(=O)N2Cc2ccc(F)cc2)cc1	i	i	1	35µM*	3%	-16%
O=C(O)CCn1c(SCc2cccc3ccccc23)nc2ccccc21	i	i	-4	23%	-13%	-30%[57.5 µM]
Cc1nn(-c2ccccc2)c2c1N(CCCC(=O)NC(C)c1ccccc1)C(=O)CS2 (stereo not given)	i	i	-3	3%	nt	-1%
CC(=O)NC1=C(NC2CCS(=O)(=O)C2)C(=O)c2ccccc2C1=O (stereo not given)	nt	i	43	25µM*	-8%	i
Cc1cc(C)nc(Nc2ccc(F)cc2)n1	i	i	-6	25µM*	0%	-23%
Cc1cc(C(F)(F)F)c(C#N)c(SCCc2ccccc2)n1	nt	nt	-4	nt	nt	nt
SMILES	FUS yeast rescue	Abeta yeast res	LDHA block	TDP43 rescue	aSyn rescue	PTHR1 ag
O=C(NCCN1CCN(C(=O)c2cc(Cl)cc(Cl)c2)CC1)c1cc(Cl)cc(Cl)c1	nt	nt	0	nt	nt	nt
Cc1cc(C)c2nc(N3CCCN(C(=O)c4ccco4)CC3)c(C#N)cc2c1	i	i	0	18µM*	nt	-21%
Cc1cc(NC(=O)c2ccc(F)cc2)n(-c2ccccn2)n1	i	i	-1	16µM*	2%	i
Cc1ccc(Nc2c(N)c(=O)oc3ccccc23)cc1	i	i	12	14µM*	1%	-13%[57.5 µM]
Cc1onc(-c2ccccc2)c1C(=O)OCC(=O)Nc1ccc(OC(F)(F)F)cc1	i	i	3	16µM*	0%	-37%
Cc1cc(C(F)(F)F)n2[nH]c(=O)c(N=Nc3ccccc3)c2n1	i	?	5	?	?	18µM*
O=C(O)c1cccnc1SCc1cccc(Cl)c1	i	i	-8	35µM*!	9%	-21%
CC(C)(C)C(=O)Nc1ccccc1C(=O)Nc1cc(Cl)ccc1Cl	i	i	0	22µM*	-1%	i
Cc1ccccc1C1CCCN1S(=O)(=O)c1cccc2nsnc12 (stereo not given)	nt	nt	-5	nt	nt	nt
Nc1ccc(-c2nc3ncccc3o2)c(Cl)c1	i	i	-13	-3%	14µM*	-4%
O=C(CC(c1ccccc1)c1ccccc1)OCn1nnc2ccccc2c1=O	i	i	-1	18µM*	14%	-31%[57.5 µM]
CCOC(=O)c1c(NC(=O)COC(=O)c2cccc([N+](=O)[O-])c2)sc(C(=O)N(C)C)c1C	i	13µM*	-6	14%	2%	-4%
COc1ccc(C(=O)Nc2ccc3c(c2)OCCO3)cc1Br	i	i	-5	7%	-3%	-41%
O=c1ccc(-c2ccccc2)nn1Cc1ccc(Cl)cc1	i	i	0	20µM*	?	-35%
O=C(OCC1(COC(=O)c2ccc(F)cc2)CCCC(COC(=O)c2ccc(F)cc2)(COC(=O)c2ccc(F)cc2)C1=O)c1ccc(F)cc1	nt	nt	-20	nt	nt	nt
Cc1cccc(Nc2ncnc3onc(-c4ccc(F)cc4)c23)c1C	?	i	2	14µM*	-1%	i
Cc1ccc(Cl)cc1NCC(=O)N1CCN(S(C)(=O)=O)CC1	nt	nt	-7	nt	nt	nt
O=C(C1CCN(S(=O)(=O)c2ccccc2F)CC1)N1CCc2ccccc21	i	i	-2	13µM*	15%	-45%
Cc1ccc(-c2ccc(CN3C(C(C)C)C(=O)N(Cc4cn(CCC5OCCO5)nn4)CCS3(=O)=O)cc2)c(C)c1 (stereo not given)	?	i	3	?	?	-89%
Cc1ccc(CCNC(=O)c2oc(=O)c3ccccc3c2-c2ccc(C)cc2)cc1	?	i	-4	?	nt	i
CCC(=O)OC1(C)C(=O)C=C2C=C(C3CC3)OC=C2C1=O (stereo not given)	i	i	14	?	-11%	0%
COc1cccc(C(=O)Oc2ccc(C(C)=O)cc2)c1	nt	nt	6	nt	nt	nt
